Measurements from PubChem BioAssay (Tox21).
Results filed as inconclusive are left out. The source made the active and inactive calls. Unless noted, calls follow the shape of the dose curve; as a rule, active = well fitted curve in the direction sought with a large enough effect in the repeat runs; inconclusive = weak or mixed curves; inactive = no such curve, though single readings can be large; an effect the other way counts as inactive or inconclusive.

Assays:
[1] = qHTS assay to test for compound auto fluorescence at 535 nm (green) in HEK293 cells (AID 720680)
[2] = qHTS assay to test for compound auto fluorescence at 460 nm (blue) in HEK293 cell free culture (AID 720681)
In short: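 Compounds were added to cell-free DMEM with 10% FBS and fluorescence read directly. The blue channel used 405 nm excitation and 460 nm emission, with triamterene as the reference fluorophore.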

[3] = qHTS assay to test for compound auto fluorescence at 535 nm (green) in HEK293 cell free culture (AID 720682)
In short: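 Cell-free medium (DMEM, 10% FBS) receives compound or DMSO by pintool. Plate read directly at Ex 485/Em 535 nm. Signal converted to fluorescein equivalency.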

[4] = qHTS assay to test for compound auto fluorescence at 590 nm (red) in HEK293 cell free culture (AID 720683)
In short: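 Cell-free wells of DMEM with 10% FBS received compound, and intrinsic fluorescence was read at excitation/emission 540/590 nm. Values expressed as equivalence to Rose Bengal sodium.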

[5] = qHTS assay to test for compound auto fluorescence at 460 nm (blue) in HepG2 cell free culture (AID 720685)
In short: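 Compound (23 nL) or DMSO pinned into cell-free MEM with 10% FBS; blue fluorescence read at 405/460 nm excitation/emission, expressed as auto-fluorescence equivalency to triamterene.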

[6] = qHTS assay to test for compound auto fluorescence at 535 nm (green) in HepG2 cell free culture (AID 720686)
[7] = qHTS assay to test for compound auto fluorescence at 460 nm (blue) in HepG2 cells (AID 720687)
In short: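 HepG2 cells in MEM with 10% FBS, attached overnight at 37 C, were exposed to compound or DMSO for 1 hr at 37 C, 5% CO2. Blue fluorescence was read at 405/460 nm, with triamterene as reference fluorophore.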

[8] = target: Glucocorticoid receptor (Homo sapiens) (UniProt P04150); assay: qHTS assay to identify small molecule agonists of the glucocorticoid receptor (GR) signaling pathway (AID 720691; active = well fitted activation curve with a large enough effect in the signal ratio in the repeat runs, not every such curve was filed as active; the % refers to the signal ratio)
In short: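 Fluorescence intensity from LiveBLAzer B/G FRET substrate (2 h, room temperature) reports beta-lactamase expression driven by the glucocorticoid response element in GR-bla HeLa cells after 18 h compound exposure at 37 C.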

[9] = qHTS assay to identify small molecule antagonists of the glucocorticoid receptor (GR) signaling pathway - cell viability counter screen (AID 720693); also: nearly all actives have a fitted effect of over 55% in size
[10] = qHTS assay to identify small molecule antagonists of the androgen receptor (AR) signaling pathway - cell viability counter screen (AID 743033; also: nearly all actives have a fitted effect of over 45% in size)
[11] = qHTS assay to identify small molecule antagonists of the androgen receptor (AR) signaling pathway using the MDA cell line - cell viability counter screen (AID 743041; also: nearly all actives have a fitted effect of over 45% in size; also: potency is read from the fitted curve at half-maximal effect)
In short: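 Same-well cytotoxicity was assessed by CellTiter-Fluor in MDA-kb2 AR-luc cells after 16 h of compound treatment under R1881 agonism.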

[12] = qHTS assay to test for compound auto fluorescence at 590 nm (red) in HepG2 cell free culture (AID 720684)
In short: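 Compounds are added to culture medium (MEM, 10% FBS) lacking cells, then fluorescence is read at excitation 540 nm, emission 590 nm, with Rose Bengal sodium as the equivalency standard.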

[13] = qHTS assay for identifying genotoxic compounds that show differential cytotoxicity against isogenic chicken DT40 cell lines with known DNA damage response pathways - Rad54/Ku70 mutant cell line (AID 743015); also: nearly all actives have a fitted effect of over 60% in size; also: potency is read from the fitted curve at half-maximal effect
[14] = target: Androgen receptor (Homo sapiens) (UniProt P10275); assay: qHTS assay to identify small molecule agonists of the androgen receptor (AR) signaling pathway using the MDA cell line (AID 743040; also: nearly all actives have a fitted effect of over 20% in size)
In short: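 Human breast carcinoma MDA-kb2 reporter cells (MMTV-luc, AR/GR elements) were treated for 16 h at 37C in 0% CO2 following a 5 h settling period. Signal was quantified by ONE-Glo luminescence.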

[15] = target: Androgen receptor (Homo sapiens) (UniProt P10275); assay: qHTS assay to identify small molecule antagonists of the androgen receptor (AR) signaling pathway using the MDA cell line (AID 743042; also: nearly all actives have a fitted effect of over 55% in size)
In short: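 MDA-kb2 breast carcinoma cells carrying MMTV-luciferase (AR/GR responsive) were co-treated with compounds and the agonist R1881 for 16 h at 37C. Inhibition read as ONE-Glo luminescence; CellTiter-Fluor fluorescence measured in parallel for cytotoxicity.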

[16] = qHTS assay for identifying genotoxic compounds that show differential cytotoxicity against isogenic chicken DT40 cell lines with known DNA damage response pathways - Rev3 mutant cell line (AID 743014); also: nearly all actives have a fitted effect of over 55% in size; also: potency is read from the fitted curve at half-maximal effect
[17] = qHTS assay for identifying genotoxic compounds that show differential cytotoxicity against isogenic chicken DT40 cell lines with known DNA damage response pathways - wild type cell line (AID 743012); also: nearly all actives have a fitted effect of over 60% in size; also: potency is read from the fitted curve at half-maximal effect
In short: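 Wild type DT40, 300 cells/well, ~0.5 h settle at 37 C/5% CO2; compounds in DMSO added by pintool; 40 h at 37 C/5% CO2; CellTiter-Glo, 30 min RT; luminescence.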

Measured: Potency

Chain of Glucocorticoid receptor (Homo sapiens) (P04150 whole entry, looked up): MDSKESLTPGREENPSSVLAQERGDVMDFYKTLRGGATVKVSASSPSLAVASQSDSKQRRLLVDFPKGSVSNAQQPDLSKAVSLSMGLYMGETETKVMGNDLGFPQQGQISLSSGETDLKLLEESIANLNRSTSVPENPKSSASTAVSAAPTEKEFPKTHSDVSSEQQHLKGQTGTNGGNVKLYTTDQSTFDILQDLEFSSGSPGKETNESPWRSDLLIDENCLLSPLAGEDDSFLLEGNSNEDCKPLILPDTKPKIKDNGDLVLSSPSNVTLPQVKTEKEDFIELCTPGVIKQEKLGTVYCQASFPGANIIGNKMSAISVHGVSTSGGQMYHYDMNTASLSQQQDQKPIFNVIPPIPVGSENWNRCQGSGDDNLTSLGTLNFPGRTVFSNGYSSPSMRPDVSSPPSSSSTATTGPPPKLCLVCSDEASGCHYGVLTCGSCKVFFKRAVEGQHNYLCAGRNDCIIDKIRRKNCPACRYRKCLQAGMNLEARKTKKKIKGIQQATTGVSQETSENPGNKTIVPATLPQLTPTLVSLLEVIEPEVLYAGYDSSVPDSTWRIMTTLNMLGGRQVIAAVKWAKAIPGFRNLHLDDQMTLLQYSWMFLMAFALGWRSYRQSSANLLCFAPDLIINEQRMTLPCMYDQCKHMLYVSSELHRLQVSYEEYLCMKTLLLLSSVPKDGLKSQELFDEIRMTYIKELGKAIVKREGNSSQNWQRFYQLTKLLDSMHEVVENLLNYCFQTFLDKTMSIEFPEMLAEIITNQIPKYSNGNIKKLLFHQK
Chain of Androgen receptor (Homo sapiens) (P10275 whole entry, looked up): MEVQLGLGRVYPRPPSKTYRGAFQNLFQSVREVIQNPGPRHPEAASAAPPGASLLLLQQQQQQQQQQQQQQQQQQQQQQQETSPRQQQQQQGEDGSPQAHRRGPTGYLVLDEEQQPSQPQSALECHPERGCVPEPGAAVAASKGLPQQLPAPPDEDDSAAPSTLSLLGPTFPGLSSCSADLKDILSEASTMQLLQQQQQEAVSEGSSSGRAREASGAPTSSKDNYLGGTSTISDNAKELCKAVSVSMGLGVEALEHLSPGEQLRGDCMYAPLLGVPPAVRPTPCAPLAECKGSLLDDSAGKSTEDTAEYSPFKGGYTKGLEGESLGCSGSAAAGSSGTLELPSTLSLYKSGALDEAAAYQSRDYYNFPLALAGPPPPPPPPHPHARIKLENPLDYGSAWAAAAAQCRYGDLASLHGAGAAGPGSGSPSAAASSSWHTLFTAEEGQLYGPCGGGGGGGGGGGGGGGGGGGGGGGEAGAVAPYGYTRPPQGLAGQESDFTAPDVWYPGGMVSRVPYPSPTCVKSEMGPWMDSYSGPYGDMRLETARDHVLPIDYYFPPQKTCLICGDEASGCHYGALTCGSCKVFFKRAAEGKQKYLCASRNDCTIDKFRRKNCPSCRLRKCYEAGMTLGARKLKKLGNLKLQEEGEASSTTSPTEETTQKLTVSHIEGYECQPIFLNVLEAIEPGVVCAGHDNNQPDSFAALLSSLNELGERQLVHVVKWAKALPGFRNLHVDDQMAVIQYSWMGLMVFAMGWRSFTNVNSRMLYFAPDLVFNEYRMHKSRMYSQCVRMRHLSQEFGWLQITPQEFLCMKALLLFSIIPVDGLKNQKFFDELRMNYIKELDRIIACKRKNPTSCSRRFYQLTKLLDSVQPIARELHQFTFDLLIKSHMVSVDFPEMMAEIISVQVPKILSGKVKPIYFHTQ

N#Cc1ccc(CC(=O)c2cccc(C(F)(F)F)c2)cc1
not listed: [12] | [13] | [14] | [15] | [16] | [17]
inactive: all other assays above

CC(C)=CCC/C(C)=C/C=N/O
not listed: [6] | [13] | [14] | [15] | [16] | [17]
inactive: all other assays above

O=c1[nH][nH]c2ccccc12
not listed: [6] | [16] | [17]
inactive: all other assays above

CC(C)NC(=O)c1ccccc1N
not listed: [8] | [11] | [12] | [14] | [15] | [17]
inactive: all other assays above

CC1(C)CC(O)CC(C)(C)N1[O]
not listed: [8] | [10] | [12] | [14] | [15] | [17]
inactive: all other assays above

O=Cc1ccc(Cl)c([N+](=O)[O-])c1
active: [17] 4.33 µM | [16] 4.33 µM | [13] 3.06 µM
not listed: [8] | [12] | [14] | [15]
inactive: all other assays above

O=C(O)CCc1nc2ccccc2[nH]1
not listed: [8] | [11] | [12] | [14] | [15]
inactive: all other assays above

CCc1ccc2c(c1)C(=O)c1ccccc1C2=O
not listed: [6] | [8] | [11] | [14] | [15] | [16] | [17]
inactive: all other assays above

C=CC(=O)OCCCCCCCCCC
not listed: [6] | [14] | [15] | [17]
inactive: all other assays above

O=C1c2ccccc2C(=O)C1c1ccc2cc(S(=O)(=O)O)cc(S(=O)(=O)O)c2n1
active: [11] 52.5 µM
not listed: [6] | [13] | [14] | [15] | [16]
inactive: all other assays above
